# Where a name gives a salt, the structure may show the parent alone.
# Test system: K562
# Assay: cell viability relative to vehicle control; higher = less cytotoxic
# Conditions: 10 µM; SRSF2 genotype: SRSF2 wt/wt
# In short: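 Each screen used CRISPR-edited mutant and wild-type clones from four leukaemia lines. Compounds were acoustically dispensed at a single 10 µM dose, and CellTiter-Glo luminescence was read after 48 h with the supernatant first removed. Viability was analysed in Genedata Screener and given as percent of the on-plate vehicle control.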
row,Compound,cell viability [%]
1,CCC[C@H](Nc1nc(-c2ccc(NC(=O)NCC)c(OC)c2)ncc1C)c1cccnc1,31.9
2,O=C(O)CCc1ccc(NCc2cccc(Oc3ccccc3)c2)cc1,111
3,NC(=O)N/N=C/c1ccc([N+](=O)[O-])o1 [Nitrofurazone (Nitrofural)],96.7
4,Cc1cnc(C(=O)O)c[n+]1[O-] [Acipimox],97.6
5,CS(=O)(=O)c1ccc(-c2cnc(N)c(C(=O)Nc3ccccc3)n2)cc1,116
6,COCCOc1nc(-c2ccc(Cl)c(Cl)c2)n(-c2ccc(NC(=O)CCl)cc2)n1 [MI-2 (MALT1 inhibitor)],6.61
7,O=C(O)C(S)=Cc1c[nH]c2ccc(F)cc12,97
8,C[C@]1(O)C[C@@H](c2nc(-c3ccc4ccc(-c5ccccc5)nc4c3)c3c(N)nccn32)C1 [OSI-906 (Linsitinib)],80.6
9,O=C(O)/C=C/c1ccc(O)cc1 [p-Coumaric Acid],110
10,c1ccc(-c2ccc(C(c3ccccc3)n3ccnc3)cc2)cc1 (configuration not stated) [Bifonazole],79.7
11,Cc1cc(C)c(/C=C2\C(=O)Nc3ccccc32)[nH]1 [Semaxanib (SU5416)],105
12,NC[C@@](O)(c1ccc(Cl)cc1)c1ccc(-c2cn[nH]c2)cc1,13
13,COc1cc(/C=C/C(=O)CC(=O)/C=C/c2ccc(O)c(OC)c2)ccc1O [Curcumin],91.9
14,Oc1ccc(-c2nc(-c3ccc(F)cc3)c(-c3ccncc3)[nH]2)cc1,93.5
15,CCN(CC)CCOC(=O)C(c1ccccc1)c1ccccc1 [Adiphenine HCl],85.9
16,C=C1[C@H](O)C[C@H]2[C@@H](/C=C(\C)C(=O)[C@@]3(O)C[C@H](C)[C@H](O)[C@@H]3[C@H]1O)C2(C)C,99

row,Compound,cell viability [%]
1,COc1cccc(C=NCCN=Cc2cccc(OC)c2[O-])c1[O-].[Cl-].[Mn+3],97.3
2,c1ccc(CNc2nc(NCc3ccccc3)c3ccccc3n2)cc1,12.4
3,CCCC1O[C@@H]2C[C@H]3[C@@H]4CCC5=CC(=O)C=C[C@]5(C)[C@H]4[C@@H](O)C[C@]3(C)[C@]2(C(=O)CO)O1 (some centres not stated) [Budesonide],83.7
4,"Cc1[nH]c(/C=C2\C(=O)Nc3ccccc32)c(C)c1CCC(=O)O [Orantinib (TSU-68, SU6668)]",95.5
5,CC(=O)Oc1cccc2ccccc12 [1-Naphthyl acetate],95.8
6,CN1CCN(CCOc2cc(OC3CCOCC3)c3c(Nc4c(Cl)ccc5c4OCO5)ncnc3c2)CC1 [Saracatinib (AZD0530)],9.65
7,CC[C@H]1OC(=O)[C@@](C)(F)C(=O)[C@H](C)[C@@H](O[C@@H]2O[C@H](C)C[C@H](N(C)C)[C@H]2O)[C@](C)(OC)C[C@@H](C)C(=O)[C@H](C)[C@H]2N(CCCCn3cc(-c4cccc(N)c4)nn3)C(=O)O[C@]12C [Solithromycin],91.2
8,C[C@@H]1O[C@@H](O[C@H]2[C@H](Oc3cc(O)c(C(=O)CCc4ccc(O)cc4)c(O)c3)O[C@H](CO)[C@@H](O)[C@@H]2O)[C@H](O)[C@H](O)[C@H]1O [Naringin Dihydrochalcone (Naringin DC)],94.5
9,O=C(Nc1c[nH]nc1-c1nc2ccc(CN3CCOCC3)cc2[nH]1)NC1CC1,15.8
10,Nc1ccccc1NC(=O)c1ccc(CNc2nccc(-c3cccnc3)n2)cc1 [Mocetinostat (MGCD0103)],10.5
11,COc1c2c(cc3oc(COC4OC(CO)C(O)C(O)C4O)cc(=O)c13)OC(C(C)(C)O)C2 (configuration not stated) [Prim-o-glucosylcimifugin],88.3
12,CN(CCOc1ccc(CC2SC(=O)NC2=O)cc1)c1ccccn1 (configuration not stated) [Rosiglitazone (Avandia)],85
13,CC(C)CC(=O)Nc1n[nH]c2c1CN(C(=O)C1CCN(C)CC1)C2(C)C,38.4
14,CC1(C)[C@@H](O[C@H]2O[C@H](C(=O)O)[C@@H](O)[C@H](O)[C@H]2O[C@@H]2O[C@H](C(=O)O)[C@@H](O)[C@H](O)[C@H]2O)CC[C@]2(C)[C@H]3C(=O)C=C4[C@@H]5C[C@@](C)(C(=O)O)CC[C@]5(C)CC[C@@]4(C)[C@]3(C)CC[C@@H]12 [Ammonium Glycyrrhizinate (AMGZ)],107
15,CCC(=O)Nc1cccc(Oc2nc(Nc3ccc(N4CCN(C)CC4)cc3OC)ncc2Cl)c1,90.6
16,C[C@]12CC[C@@H]3c4ccc(O)cc4CC[C@H]3[C@@H]1C[C@@H](O)[C@@H]2O [Estriol],87.9

# — the supplement of paper PMC10981050
